We go through 52 compounds from ChEMBL document CHEMBL4513216, “Probing the Open Global Health Chemical Diversity Library for Multistage-Active Starting Points for Next-Generation Antimalarials” (ACS Infect Dis, 2020).

Screen size: about 69,000 compounds; about 8,600 (12%) showed an effect of 50% or more. The entries come from a sample that favours strong results as a whole.

In the experiment the test system is Plasmodium berghei. Nature of the experiment: Screen against P. berghei liver stage (PbLuc), transformed with Luciferase, at 10uM. Format: functional, HepG2. As to conditions: tested at 10 uM.
Turning to `CN(C(=O)CN1CCCc2cc(F)cc(F)c21)c1ccccc1`, the INHIBITION was 43.9%. `O=S(=O)(NCC(c1ccsc1)N1CCCCCC1)c1cccs1` (configuration not stated): the INHIBITION is recorded as 60%. Take `CC(NCCNS(=O)(=O)c1cccc(Cl)c1)C1CCOCC1` (configuration not stated): the INHIBITION is on record as 67.1%.

As to `CCc1ccc(C(=O)N2CCCC3(CCCC(=O)N3C)C2)cc1` (configuration not stated), the INHIBITION is recorded as 30.9%. Take `Cc1ccc(CN2CCC3(CC2)CC(c2cccnc2)C(=O)N3C)o1` (configuration not stated): the INHIBITION was 55.4%. In the case of `CCN1CCC(CC(=O)N2CCc3sc(C(=O)N(C)C)cc3C2)CC1`, the INHIBITION was 64%. Next, `CC(C(=O)N1CCN(Cc2ccc(C#N)cc2)CC1)n1ccnc1` (configuration not stated): 23.5%; `CC1=C(C#N)C(=O)N(C)C(=O)/C1=C\C1=Cc2ccccc2OC1`: 92.5%. As for `CCN(CC(=O)NC)C(=O)Cc1csc(C(C)C)n1`, the INHIBITION worked out at 62.4%. Next, `O=C(O)c1cn(CC2CCCN(c3ccc4ccccc4n3)C2)nn1` (configuration not stated): 46.6%; `O=C(CN1CCOCC1)Nc1cc(C(F)(F)F)ccc1-n1cccc1`: 42.6%. Next, `Cc1n[nH]c(-c2ccc(NC(=O)C(C)N3CCN(C)CC3)cc2)n1` (configuration not stated): -27.4%. Consider `CC(C(=O)NCCOc1ccccc1)n1cncn1` (configuration not stated), for which the INHIBITION was 2.97%. As to `O=C1[C@@H]2CC[C@@H](CN(C3CSCCSC3)C2)N1Cc1cscn1`, the INHIBITION is listed as -14.9%. As for `Cc1ccc(CSc2nc(N)cc(NCCC(=O)N3CCCC3)n2)cc1`, the INHIBITION was 36.6%.

On to `CC(=O)N1CCc2nc(C3CCN(C(=O)c4ccccc4)C3)ncc2C1` (configuration not stated), for which the INHIBITION was -29.8%. Regarding `CCN1CC2(CCC1=O)CCN(C(=O)c1ccc(C)cc1O)CC2`, the INHIBITION was 18.6%. As for `CC(C)N(C)CC(=O)Nc1nccn1Cc1ccccc1Cl`, the INHIBITION worked out at -11.9%. As for `CC(NCCCc1cnn(C)c1)c1ccc(Cl)s1` (configuration not stated), the figure is 51.7%; as for `CCCn1ccc2ccc(NC(=O)N(C)CCOC)cc21`, 20.5%; as for `CCS(=O)(=O)N1CC(=O)N(CCOc2ccccc2)CC(O)C1` (configuration not stated), -10.3%.

With `Cc1cn2c(=O)c(-c3ccnc(N[C@@H](C)CO)n3)cnc2s1`, the INHIBITION amounted to 27.8%. On to `CCCN(CCc1ccccn1)C(=O)Cn1cnnn1`, for which the INHIBITION is given as -17.8%. For the compound `CCOCc1cnc2n1CCN(C(=O)c1cccc3c1OCCO3)C2C` (configuration not stated), the INHIBITION is listed as 52.1%. Take `CC(=O)NCC(=O)N1CC[C@H](OCC2CC2)[C@@H]1Cc1cccnc1`: the INHIBITION is 4.92%.

Turning to `O=S1(=O)CCC(CNc2cc(-c3ccccc3)nc3ccnn23)C1` (configuration not stated), the INHIBITION was 93.6%. As for `CCN(Cc1ccc2c(c1)OCCO2)C(=O)NCc1nncn1CC`, the INHIBITION was 11.4%. Next, `Cn1cc(N2CCCC(NCc3cccc4c3OCCCO4)C2)cn1` (configuration not stated): 11.1%. Next, `CN(Cc1cccnc1)Cc1cncc2c1CCN(c1ccccn1)C2`: 51.2%; `Cc1cccc(-c2nc(CN3CCCC3Cn3cc(C)cn3)no2)c1` (configuration not stated): 83.2%; `Cc1ccc(CC(=O)N2CCCC(n3nc(C)cc3C)C2)cn1` (configuration not stated): 5.03%. Next, `COc1ccc(CN2CCc3nc(C4CCCCN4C)ncc3C2)cc1` (configuration not stated): 42.6%.

On to `CC(C)N(C)S(=O)(=O)c1ccc2c(c1)CCN(C(=O)c1cccnn1)C2`, for which the INHIBITION is listed as 23.2%. Next, `COCCCN1Cc2cccc(NC(=O)c3ccccc3C)c2C1`: 40.6%; `CC(C)Cc1noc(CN(C)c2cc(C(C)C)nc3ccnn23)n1`: 23.5%; `O=C(CCc1cn[nH]c1)N1C[C@@H](CN2CCCCCC2)[C@@H](CO)C1`: 36.6%.

As for `CC(C)(C)n1ncc(NCc2ccccc2)c(Cl)c1=O`, the INHIBITION turned out to be 61.1%. As for `COCCCN(Cc1ccccn1)Cc1ccnn1C1CCCCO1` (configuration not stated), the INHIBITION turned out to be 34.1%.

Regarding `Cn1ncnc1NCc1ccc(Br)cc1`, the INHIBITION is on record as 20.9%. As for `Cc1c[nH]c(CN2CCC3(CCCN(Cc4ccc(F)c(F)c4)C3)C2)n1` (configuration not stated), the figure is 42.2%. `CCOc1ccc(Cl)c(C(=O)N2CCN(c3ccncc3)CC2)n1`: the INHIBITION was found to be 10%. With `COCCN1CCN(S(C)(=O)=O)Cc2ccc(C)nc21`, the INHIBITION is 16.9%. As for `Cc1ccc(CN(C)Cc2nc3ccc(F)cc3[nH]2)cn1`, the figure is 44.2%. `O=C(Cn1ccc2cc(Br)ccc21)NCc1ccc(C(=O)O)cc1`: the INHIBITION is 13.5%. With `COc1ccc2c(c1)C(C(=O)N(C)CCCc1nccn1C)CC(=O)N2` (configuration not stated), the INHIBITION was 23%.

As to `O=C(c1ccco1)N1CCCC2(CN(Cc3cccs3)CCO2)C1` (configuration not stated), the INHIBITION is 2.02%. Turning to `COCC1CN(C(=O)[C@H]2CCCO2)Cc2nnn(CC3CC3)c21` (some centres not stated), the INHIBITION was -4.99%. As for `CNS(=O)(=O)CC(=O)N(Cc1c(F)cccc1F)C1CCCC1`, the figure is -5.59%; as for `Cc1cnn(CC2CN(CCS(C)(=O)=O)CCO2)c1` (configuration not stated), -31.4%. With `O=C(c1cc(-n2cccn2)ccc1Cl)N1CCC(N2CCCC2=O)CC1`, the INHIBITION is listed as 18.5%. As for `CC(=O)N1CC2(CCN(Cc3ccc(Cl)cc3)CC2)Cc2ccccc21`, the figure is 61.5%; as for `Cc1cc(C)n(C2CCCN(C(=O)Cc3ccc(C#N)cc3)C2)n1` (configuration not stated), 29.7%.
